# Experimental data: PubChem BioAssay (EPA / NIEHS)
# Records with an inconclusive call do not appear. The source made the active and inactive calls. Rule for the calls: active = hit-call score of the fitted dose curve at least 0.9, where 1 is the maximum; inconclusive = response in the unintended direction; inactive = score below 0.9.
# What was measured:
# [1] = target: rat Acetylcholinesterase (AChE), Ache (gene 83817) (UniProt P37136); experiment: NVS_ENZ_rAChE: NovaScreen (NVS) Enzymatic Assay for rat Acetylcholinesterase (AChE) (AID 2283233)
# Chain of rat Acetylcholinesterase (AChE), Ache (gene 83817) (P37136 whole entry, looked up): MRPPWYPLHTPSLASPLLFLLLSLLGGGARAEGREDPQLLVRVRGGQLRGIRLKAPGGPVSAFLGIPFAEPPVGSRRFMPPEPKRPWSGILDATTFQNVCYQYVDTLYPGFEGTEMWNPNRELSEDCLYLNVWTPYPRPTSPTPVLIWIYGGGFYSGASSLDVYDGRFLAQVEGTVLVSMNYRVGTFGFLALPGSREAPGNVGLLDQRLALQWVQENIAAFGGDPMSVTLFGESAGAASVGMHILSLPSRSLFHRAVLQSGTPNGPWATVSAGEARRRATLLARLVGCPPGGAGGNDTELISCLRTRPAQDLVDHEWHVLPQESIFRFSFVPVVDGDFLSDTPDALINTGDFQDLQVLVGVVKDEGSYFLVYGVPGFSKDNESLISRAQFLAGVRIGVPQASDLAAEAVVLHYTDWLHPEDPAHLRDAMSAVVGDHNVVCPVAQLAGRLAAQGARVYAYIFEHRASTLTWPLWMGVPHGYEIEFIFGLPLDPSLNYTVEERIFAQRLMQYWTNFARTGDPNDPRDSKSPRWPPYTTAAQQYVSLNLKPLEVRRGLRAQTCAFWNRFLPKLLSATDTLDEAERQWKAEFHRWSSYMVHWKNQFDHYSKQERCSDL
# Outline: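 Rat brain membrane acetylcholinesterase activity measured colorimetrically 0.33 h after compound addition, loss of signal relative to DMSO. Primary screen in duplicate at 25 uM; actives re-run as concentration-response with 50 uM top concentration.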
# [2] = tested on: rat Monoamine Oxidase, MAO-A, Central (MAOAC), gene 29253; experiment: NVS_ENZ_rMAOAC: NovaScreen (NVS) Enzymatic Assay for rat Monoamine Oxidase, MAO-A, Central (MAOAC) (AID 2283243);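 note: potency refers to inhibition seen as signal drop below DMSO baseline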
# Outline: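 Steps: rat brain protein extract dosed with test chemical (25 uM, duplicate, primary); incubated 1.5 h; radiolabelled product separated from substrate and counted. Signal loss versus DMSO scored as inhibition.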
# [3] = target: human Neonicotinoid receptor (NNR), CHRNA2 (gene 1135) (UniProt Q15822); experiment: NVS_LGIC_hNNR_NBungSens: NovaScreen (NVS) Ligand-Gated Ion Channel Assay for human Neonicotinoid receptor (NNR) (AID 2283313)
# Chain of human Neonicotinoid receptor (NNR), CHRNA2 (gene 1135) (Q15822 whole entry, looked up): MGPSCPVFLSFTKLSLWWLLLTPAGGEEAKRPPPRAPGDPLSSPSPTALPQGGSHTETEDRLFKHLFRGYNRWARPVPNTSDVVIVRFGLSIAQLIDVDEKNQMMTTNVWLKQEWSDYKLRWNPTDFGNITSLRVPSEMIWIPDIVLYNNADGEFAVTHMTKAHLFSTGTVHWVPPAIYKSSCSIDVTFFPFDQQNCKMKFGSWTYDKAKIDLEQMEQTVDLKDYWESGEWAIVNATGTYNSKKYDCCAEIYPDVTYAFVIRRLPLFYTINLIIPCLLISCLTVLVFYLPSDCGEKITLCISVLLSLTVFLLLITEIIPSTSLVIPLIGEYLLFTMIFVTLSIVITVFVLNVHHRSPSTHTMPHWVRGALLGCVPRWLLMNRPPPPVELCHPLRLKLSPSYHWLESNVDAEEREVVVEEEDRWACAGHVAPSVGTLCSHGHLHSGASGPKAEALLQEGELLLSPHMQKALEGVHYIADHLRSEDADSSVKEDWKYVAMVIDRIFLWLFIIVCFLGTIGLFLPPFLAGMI
# Outline: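 Radioligand displacement on human neuroblastoma membranes, 2 h, filter-based scintillation counting. Primary screen in duplicate at 25 uM; chemicals passing threshold (e.g. 30% inhibition) run singleton concentration-response to 50 uM; loss of binding fitted versus DMSO.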
# [4] = tested on: rat Monoamine Oxidase, MAO-A, Peripheral (MAOAP), gene 29253; experiment: NVS_ENZ_rMAOAP: NovaScreen (NVS) Enzymatic Assay for rat Monoamine Oxidase, MAO-A, Peripheral (MAOAP) (AID 2283237)
# Outline: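 Rat liver mitochondrial membranes served as the MAO-A source, with enzyme activity measured by radiometric scintillation counting 1.17 hours after dosing. Loss of signal was fitted against DMSO; primary screen used 25 uM in duplicate, follow-up used concentration series.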
# [5] = target: rat Monoamine Oxidase, MAO-B, Peripheral (MAOBP), Maob (gene 25750) (UniProt P19643); experiment: NVS_ENZ_rMAOBP: NovaScreen (NVS) Enzymatic Assay for rat Monoamine Oxidase, MAO-B, Peripheral (MAOBP) (AID 2283242)
# [6] = target: Norway rat Vesicular Monoamine Transporter (VMAT2), neurotransmitter transporter, Slc18a2 (gene 25549) (UniProt Q01827); experiment: NVS_TR_rVMAT2: NovaScreen (NVS) Transporter Assay for Norway rat Vesicular Monoamine Transporter (VMAT2), neurotransmitter transporter (AID 2283376);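 note: actives lower the bound radioligand signal below the DMSO level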
# Outline: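 Radioligand displacement binding on rat forebrain tissue preparation, filter-based scintillation read-out 1 hour after dosing. Primary screen in duplicate at 25 uM, then concentration series for actives; loss of signal versus DMSO.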
# [7] = target: human Tyrosine Protein Kinase Receptor Tie-2 (Tie2), TEK (gene 7010) (UniProt Q02763); experiment: NVS_ENZ_hTie2: NovaScreen (NVS) Enzymatic Assay for human Tyrosine Protein Kinase Receptor Tie-2 (Tie2) (AID 2283225)
# Chain of human Tyrosine Protein Kinase Receptor Tie-2 (Tie2), TEK (gene 7010) (Q02763 whole entry, looked up): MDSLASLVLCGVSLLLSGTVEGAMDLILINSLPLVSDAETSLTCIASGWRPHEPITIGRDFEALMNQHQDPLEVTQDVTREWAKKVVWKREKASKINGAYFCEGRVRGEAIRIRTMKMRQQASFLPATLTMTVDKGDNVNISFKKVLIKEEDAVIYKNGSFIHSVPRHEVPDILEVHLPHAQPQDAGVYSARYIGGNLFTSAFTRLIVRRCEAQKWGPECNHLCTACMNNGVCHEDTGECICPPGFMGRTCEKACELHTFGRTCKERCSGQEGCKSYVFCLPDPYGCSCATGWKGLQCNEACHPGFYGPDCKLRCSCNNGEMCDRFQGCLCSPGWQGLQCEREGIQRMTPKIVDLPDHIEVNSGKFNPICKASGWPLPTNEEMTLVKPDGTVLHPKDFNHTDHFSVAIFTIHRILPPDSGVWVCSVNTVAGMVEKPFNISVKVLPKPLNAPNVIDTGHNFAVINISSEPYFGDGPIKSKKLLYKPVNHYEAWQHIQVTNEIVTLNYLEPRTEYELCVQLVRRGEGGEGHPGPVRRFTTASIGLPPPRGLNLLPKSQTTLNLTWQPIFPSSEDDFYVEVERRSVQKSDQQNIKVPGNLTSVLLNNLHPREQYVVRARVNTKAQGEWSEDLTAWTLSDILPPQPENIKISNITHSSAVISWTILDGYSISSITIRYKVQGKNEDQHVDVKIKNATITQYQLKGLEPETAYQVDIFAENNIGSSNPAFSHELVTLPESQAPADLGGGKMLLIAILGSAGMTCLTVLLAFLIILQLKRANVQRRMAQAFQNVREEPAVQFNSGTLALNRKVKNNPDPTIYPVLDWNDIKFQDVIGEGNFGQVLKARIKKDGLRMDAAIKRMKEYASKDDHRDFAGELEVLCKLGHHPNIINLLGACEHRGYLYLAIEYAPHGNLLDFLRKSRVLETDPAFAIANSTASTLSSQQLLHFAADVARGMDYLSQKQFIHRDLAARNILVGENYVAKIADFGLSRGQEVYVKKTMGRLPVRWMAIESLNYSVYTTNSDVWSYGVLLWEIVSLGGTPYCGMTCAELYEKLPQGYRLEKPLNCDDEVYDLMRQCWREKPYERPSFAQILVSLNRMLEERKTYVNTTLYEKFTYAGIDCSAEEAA
# Outline: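 Recombinant human Tie2 kinase activity was read cell-free by fluorescence with electrophoretic mobility shift, 1 hour after dosing. The screen used 25 uM in duplicate, then concentration-response up to 50 uM. Signal loss was scored against DMSO.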
# [8] = target: human Protein Tyrosine Phosphatase Receptor Type C (PTPRC), PTPRC (gene 5788) (UniProt P08575); experiment: NVS_ENZ_hPTPRC: NovaScreen (NVS) Enzymatic Assay for human Protein Tyrosine Phosphatase Receptor Type C (PTPRC) (AID 2283212)
# Chain of human Protein Tyrosine Phosphatase Receptor Type C (PTPRC), PTPRC (gene 5788) (P08575 whole entry, looked up): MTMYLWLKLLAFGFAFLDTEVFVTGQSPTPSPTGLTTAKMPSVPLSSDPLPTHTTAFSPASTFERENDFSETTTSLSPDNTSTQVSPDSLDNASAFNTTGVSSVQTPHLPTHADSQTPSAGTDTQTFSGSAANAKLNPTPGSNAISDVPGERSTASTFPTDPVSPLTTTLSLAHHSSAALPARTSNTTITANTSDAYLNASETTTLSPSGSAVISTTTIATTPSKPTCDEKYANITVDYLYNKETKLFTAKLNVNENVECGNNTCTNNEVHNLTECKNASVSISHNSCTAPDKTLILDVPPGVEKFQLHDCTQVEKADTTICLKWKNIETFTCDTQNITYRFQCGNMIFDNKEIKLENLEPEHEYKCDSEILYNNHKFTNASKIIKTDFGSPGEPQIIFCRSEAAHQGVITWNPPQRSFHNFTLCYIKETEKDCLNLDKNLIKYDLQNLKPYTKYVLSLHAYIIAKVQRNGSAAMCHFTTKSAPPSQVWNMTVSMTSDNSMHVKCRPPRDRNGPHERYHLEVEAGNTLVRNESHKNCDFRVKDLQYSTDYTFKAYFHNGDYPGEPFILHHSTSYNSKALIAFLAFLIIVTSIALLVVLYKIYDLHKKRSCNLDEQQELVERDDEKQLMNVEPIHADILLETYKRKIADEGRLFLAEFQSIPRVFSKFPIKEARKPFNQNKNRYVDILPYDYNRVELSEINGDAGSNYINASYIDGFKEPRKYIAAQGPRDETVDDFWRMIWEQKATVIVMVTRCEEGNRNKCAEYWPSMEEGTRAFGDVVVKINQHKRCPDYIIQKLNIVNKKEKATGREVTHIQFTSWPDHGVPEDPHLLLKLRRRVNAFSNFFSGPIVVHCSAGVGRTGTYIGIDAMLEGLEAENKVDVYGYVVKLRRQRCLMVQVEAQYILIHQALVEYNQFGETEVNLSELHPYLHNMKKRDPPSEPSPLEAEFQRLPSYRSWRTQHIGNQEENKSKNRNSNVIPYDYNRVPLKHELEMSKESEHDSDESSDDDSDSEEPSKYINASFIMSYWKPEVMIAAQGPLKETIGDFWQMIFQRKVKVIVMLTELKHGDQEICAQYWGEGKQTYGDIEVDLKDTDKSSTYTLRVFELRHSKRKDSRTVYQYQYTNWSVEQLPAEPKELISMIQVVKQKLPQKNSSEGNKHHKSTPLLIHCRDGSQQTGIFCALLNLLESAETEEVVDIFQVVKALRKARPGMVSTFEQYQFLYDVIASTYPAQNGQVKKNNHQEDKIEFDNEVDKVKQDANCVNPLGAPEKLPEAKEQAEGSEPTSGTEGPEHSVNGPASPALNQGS
# Outline: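 Yeast-extracted human PTPRC used in a cell-free colorimetric enzyme activity read-out, 1 h after dosing. Primary screen in duplicate at 25 uM; actives rerun in concentration-response up to 50 uM, DMSO as baseline.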
# [9] = target: human Raf-1 Proto-Oncogene, serine/threonine Kinase (RAF1), RAF1 (gene 5894) (UniProt P04049); experiment: NVS_ENZ_hRAF1: NovaScreen (NVS) Enzymatic Assay for human Raf-1 Proto-Oncogene, serine/threonine Kinase (RAF1) (AID 2283216)
# Chain of human Raf-1 Proto-Oncogene, serine/threonine Kinase (RAF1), RAF1 (gene 5894) (P04049 whole entry, looked up): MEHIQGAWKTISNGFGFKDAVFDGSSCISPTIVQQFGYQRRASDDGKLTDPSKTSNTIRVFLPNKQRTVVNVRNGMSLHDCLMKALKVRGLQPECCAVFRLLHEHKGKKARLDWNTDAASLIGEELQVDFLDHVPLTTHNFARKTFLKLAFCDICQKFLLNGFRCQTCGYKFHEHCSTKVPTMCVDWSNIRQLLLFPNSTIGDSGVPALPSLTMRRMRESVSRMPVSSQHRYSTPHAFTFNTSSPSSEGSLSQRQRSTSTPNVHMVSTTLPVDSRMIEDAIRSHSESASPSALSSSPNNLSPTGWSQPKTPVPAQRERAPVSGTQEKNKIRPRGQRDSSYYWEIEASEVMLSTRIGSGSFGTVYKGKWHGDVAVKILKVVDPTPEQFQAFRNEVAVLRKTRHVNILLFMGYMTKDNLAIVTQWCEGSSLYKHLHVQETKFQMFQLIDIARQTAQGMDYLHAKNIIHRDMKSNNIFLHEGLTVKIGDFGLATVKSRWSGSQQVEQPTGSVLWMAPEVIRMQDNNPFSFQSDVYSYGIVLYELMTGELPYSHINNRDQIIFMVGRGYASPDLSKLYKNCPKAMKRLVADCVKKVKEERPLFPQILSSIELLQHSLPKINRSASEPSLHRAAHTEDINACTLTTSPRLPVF
# Outline: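 Cell-free recombinant kinase with specific fluorescent substrate, product separated by electrophoretic mobility shift; read 1 h after dosing. Primary screen at 25 uM in duplicate; hits then run in concentration-response up to 50 uM, fitted as loss of signal versus DMSO.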
# [10] = target: Voltage-dependent N-type calcium channel subunit alpha-1B (Rattus norvegicus) (UniProt Q02294); experiment: NVS_IC_rCaChN: NovaScreen (NVS) Ion Channel Assay for rat Calcium Channel, Type N (CaChN) (AID 2283317)
# [11] = target: rat Monoamine Oxidase, MAO-B, Central (MAOBC), Maob (gene 25750) (UniProt P19643); experiment: NVS_ENZ_rMAOBC: NovaScreen (NVS) Enzymatic Assay for rat Monoamine Oxidase, MAO-B, Central (MAOBC) (AID 2283238)
# Outline: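 MAO-B activity in rat brain tissue preparation, cell-free, measured radiometrically by scintillation counting 1.17 h after dosing. Screened in duplicate at 25 uM; actives then in concentration-response up to 50 uM. Loss of signal versus DMSO scored.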
# [12] = target: bovine Gamma-Aminobutyric Acid Type A Receptor BDZ, alpha 1 site (GABARa1), GABRA1 (gene 780973) (UniProt P08219); experiment: NVS_LGIC_bGABARa1: NovaScreen (NVS) Ligand-Gated Ion Channel Assay for bovine Gamma-Aminobutyric Acid Type A Receptor BDZ, alpha 1 site (GABARa1) (AID 2283321)
# Chain of bovine Gamma-Aminobutyric Acid Type A Receptor BDZ, alpha 1 site (GABARa1), GABRA1 (gene 780973) (P08219 whole entry, looked up): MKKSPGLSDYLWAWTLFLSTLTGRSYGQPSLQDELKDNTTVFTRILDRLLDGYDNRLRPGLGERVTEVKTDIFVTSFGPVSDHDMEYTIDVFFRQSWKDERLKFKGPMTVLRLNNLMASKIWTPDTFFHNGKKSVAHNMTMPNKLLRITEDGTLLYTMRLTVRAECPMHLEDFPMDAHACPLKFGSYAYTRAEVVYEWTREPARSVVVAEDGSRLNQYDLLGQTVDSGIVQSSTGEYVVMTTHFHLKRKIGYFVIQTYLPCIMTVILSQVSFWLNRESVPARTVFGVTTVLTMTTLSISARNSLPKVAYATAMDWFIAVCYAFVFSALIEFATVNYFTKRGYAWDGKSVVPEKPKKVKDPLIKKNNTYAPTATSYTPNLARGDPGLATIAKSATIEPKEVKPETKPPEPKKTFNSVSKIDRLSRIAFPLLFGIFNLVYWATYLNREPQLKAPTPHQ
# Outline: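 Radioligand competition binding on bovine cortical membranes, 0.75 h, filter-based scintillation counting. Primary single concentration 25 uM in duplicate; actives rerun in concentration-response to 50 uM max. Loss of signal fitted versus DMSO.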
# [13] = target: rat Corticotropin Releasing Factor Receptor (CRF), Crhr1 (gene 58959) (UniProt P35353); experiment: NVS_GPCR_rCRF: NovaScreen (NVS) G Protein-Coupled Receptor Assay for rat Corticotropin Releasing Factor Receptor (CRF) (AID 2283300)
# Outline: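 Rat cortical membranes used as receptor source in a radioligand competitive displacement binding assay; scintillation read 2 h after dosing. Primary screen run in duplicate at 25 uM; loss of signal versus DMSO baseline indicates binding.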
compound,measurement,setting,value
CCCCCCCCCCCC[N+](C)(C)C,outcome,[1],inactive
same,AC50,[2],25 µM (active)
same,AC50,[3],13.3 µM (active)
O=c1ccc2ccccc2o1,AC50,[4],6.56 µM (active)
same,AC50,[5],13.5 µM (active)
O=C1c2c(O)ccc(Nc3ccc(CCO)cc3)c2C(=O)c2c([N+](=O)[O-])ccc(O)c21,AC50,[1],1.91 µM (active)
same,outcome,[6],inactive
CC(C)CCCCCCOC(=O)C1CCCCC1C(=O)OCCCCCCC(C)C (stereo unspecified),outcome,[1],inactive
C[C@]12C=CC(=O)C=C1CC[C@H]1[C@@H]3C[C@@H](O)[C@](O)(C(=O)CO)[C@@]3(C)C[C@H](O)[C@@]12F,outcome,[7],inactive
C[C@@H]1C[C@H]2[C@@H]3CCC4=CC(=O)C=C[C@]4(C)[C@@]3(F)[C@@H](O)C[C@]2(C)[C@@]1(O)C(=O)COP(=O)(O)O,AC50,[8],15.3 µM (active)
same,outcome,[9],inactive
same,outcome,[10],inactive
CCCCCCCCCCCCCC[N+](C)(C)C,AC50,[1],21.3 µM (active)
same,AC50,[2],31.1 µM (active)
Cc1c(C(=O)O)c(O)cc2c1C(=O)c1c(O)c([C@@H]3O[C@H](CO)[C@@H](O)[C@H](O)[C@H]3O)c(O)c(O)c1C2=O,AC50,[8],11.7 µM (active)
same,outcome,[4],inactive
c1ccc2ncccc2c1,outcome,[9],inactive
same,outcome,[11],inactive
O=NO,AC50,[4],33.9 µM (active)
CCCCOC(=O)CCCCC(=O)OCCCC,outcome,[7],inactive
Cc1cc2c(cc1C(F)(F)F)N(C(=O)Nc1ccc(Oc3cccnc3C)nc1)CC2,AC50,[9],6.86 µM (active)
COC(=O)[C@H]1[C@H]2C[C@@H]3c4[nH]c5cc(OC)ccc5c4CCN3C[C@H]2C[C@@H](OC(=O)c2cc(OC)c(OC)c(OC)c2)[C@@H]1OC,AC50,[8],21.1 µM (active)
Nc1nc(N)c2nc(CNc3ccc(C(=O)N[C@@H](CCC(=O)O)C(=O)O)cc3)cnc2n1,AC50,[8],14.5 µM (active)
same,AC50,[4],38.7 µM (active)
same,AC50,[2],0.889 µM (active)
same,outcome,[12],inactive
CCO[Si](CCCNC(N)=O)(OCC)OCC,outcome,[9],inactive
COC(=O)c1c(Cl)nn(C)c1S(=O)(=O)NC(=O)Nc1nc(OC)cc(OC)n1,outcome,[9],inactive
Cc1cc(SC2=C(O)C[C@@](CCc3ccc(N)cc3)(C(C)C)OC2=O)c(C(C)(C)C)cc1CO,outcome,[4],inactive
same,AC50,[3],13.1 µM (active)
same,AC50,[12],22.6 µM (active)
CCOC(=O)C1=NOC(c2ccccc2)(c2ccccc2)C1,outcome,[1],inactive
C[C@]12CC[C@@H]3c4ccc(O)cc4CC[C@H]3[C@@H]1CCC2=O,outcome,[4],inactive
same,outcome,[13],inactive
S=C(NC1CCCCC1)NC1CCCCC1,AC50,[1],17.2 µM (active)
CCCCC(CC)CN1C(=O)C2C3C=CC(C3)C2C1=O (stereo unspecified),outcome,[9],inactive
